The campaign covered roughly 55,000 compounds. About 530 (0.96%) were called active. Entries that show only a call come without a potency. Not shown: some 7% with an inconclusive outcome. Calls come from the whole dose curve; as a rule, active = well fitted cell-killing curve with a large enough effect; inconclusive = small, poorly fitted or top-dose-only effect; inactive = no such curve, though single readings can be large or run the other way. Only a selection was taken, and actives are over-represented in it overall.
Potency is the fitted concentration of half-maximal effect.

The experiment in a line: qHTS Screen for Compounds that Selectively Target Cancer Cells with p53 Mutations: Cytotoxicity of p53 Null Cells at the Nonpermissive Temperature. Note: nearly all actives have a fitted effect of over 50% in size. The note with it: H1299 p53-null (neo) cells, 39C, ATPlite viability, 24 h; series mostly up to 46.1 µM. An excerpt: NIH Chemical Genomics Center [NCGC] NIH Molecular Libraries Screening Centers Network [MLSCN] MLSCN Grant: 1 X01 MH079844-01 Assay Submitter (PI): Dr. SUN, YI, University of Michigan NCGC Assay Overview: Synthetic Lethal Screen for Compounds to Kill Cancer Cells with p53 Mutation. Tumor suppressor gene p53 serves as a major cellular barrier against tumorigenesis. […] The goal of this screening is to identify small molecule probes that selectively kill cancer cells with mutations in p53. This screening was carried out using two lines of H1299 lung cancer cells. The H1299-p53 A138V line express a temperature sensitive p53 mutant (p53ts) in which the mutant p53 protein (A138V) is in the mutant confirmation when grown at 39C (the nonpermissive temperature) and in the wild type conformation when grown at 32C (the permissive temperature). A H1299-neo line (p53 null) grown at both 39C and 32C were used as counter-screens to filter out false positive associated with temperature shifting. The small molecular compounds that selectively target mutant p53-containing cancer cells were selected as candidate probes for further study. A cytotoxicity assay based on the measurement of ATP contents in cells was used in this screen. Concentration-responses of all the compounds in the library collection were determined in qHTS using the cell lines and temperature conditions as above.
NCGC Assay Protocol Summary: Both the H1299-p53A138V and H1299-neo cell lines were provided by Dr.Yi Sun, a PI at the University Michigan. The cells were maintained and cultured at 37C. The resuspended frozen cells were used to plate the cells in the 1536-well assay plates at a density of 600 cells per well in 5 ul medium. The assay plates with the cells were incubated at 37C for 16 to 30 hours before the experiments. The library compounds in DMSO solution were added to the cells in assay plates and incubated 24 hours at 39C (for mutant p53 conformation) or 32C (for normal p53 conformation as control). An ATP_lite assay kit (PerkinElmer) was used to determine the cell viability. Tomaxifen (100uM) was used as the positive control for cell killing. Data were normalized to the controls for basal activity (DMSO only) and 100% killing (100uM tamoxifen). AC50 values were determined from concentration-response data modeled with the standard Hill equation. P53 assay protocol: 1. Reagent; 5 uL H1299-p53A138V or H1299-neo cell cells/well 2. Time; overnight; 37C incubation 3. Compounds; 23 nL; 5.9 nM to 46 uM 4. Controls; 23 nL; Tamoxifen 100 uM 5. Time; 24 hr; 39C incubation 6. Reagent; 3 uL; ATP_Lite reagent 7. Time; 20 min; Room Temperature 8. Detection; Luminescence; Viewlux plate reader Keywords: p53, synthetic lethal, cancer, cell viability, cytotoxicity, H1299 cell line, luminescence, MLSMR, MLSCN, NIH Roadmap, qHTS, NCGC
For orientation: qHTS replaces the single test concentration by a dilution series.
Regarding `COc1ccc(-c2nnc(SCc3cccnc3)o2)cc1`, the Potency entry is “inactive”.
In the case of `O=C1N(c2ccc(Cl)cc2)C(c2ccc(Cl)cc2)N2CCCN12` (stereo unspecified), the activity, negative = cell killing was -0.885% [at 1.84 µM] (inactive).
Same read-out and setting: with `CN(Cc1ccccc1)C(=O)COC(=O)c1ccccc1Nc1ccccc1` the figure was -8.55% [at 1.84 µM] (inactive).
With `CCCCN(CCCNC(=O)c1cc(Nc2ccccc2OC)nc2ccccc12)c1ccccc1`, the Potency entry is “inactive”.
On the same count and under the same terms, with `CCCS(=O)(=O)c1ncc(Cl)c(C(=O)Nc2scc(-c3ccccc3)c2C(=O)OCC)n1` the entry was “inactive”; with `CCOC(=O)c1ccc(NC(=O)Cn2cc(S(=O)(=O)Cc3ccccc3F)c3ccccc32)cc1`, “inactive”.
As for `O=C(COc1nc2ccccc2nc1N1CCOCC1)NCC(F)(F)F`, the Potency result is “inactive”.
Consider `Cc1ccc(NC(=O)C2CCN(S(=O)(=O)c3cc(-c4noc(C)n4)ccc3C)CC2)c(C)c1`, for which the Potency entry is “inactive”.
In the case of `CC(=O)c1ccc(NC(=O)c2nc3nc(C)cc(C(F)F)n3n2)cc1`, the Potency entry is “inactive”.
The same measure, in the same setting: with `CCOc1cccc2c1N[C@@H](c1ccc(C(=O)O)cc1)[C@H]1CC=C[C@@H]21` the entry was “inactive”; with `COc1ccc2cc(-c3nc(Cl)c4c5c(sc4n3)CC(C)CC5)c(=O)oc2c1` (stereo unspecified), “inactive”.
Still for that read-out and setting: to `O=C(Nc1nc2c(s1)CCCC2)c1ccccc1F` belongs 7.94 µM (active).
The same measure, in the same setting: with `Cc1nn2c(=O)cc(COC(=O)c3ccccc3NC(=O)COc3ccccc3C)nc2s1` the entry was “inactive”; with `Cc1cc[n+](-c2[nH]c(=O)sc2/C=N/NC(=O)c2ccccc2[O-])cc1C`, “inactive”; with `COc1cc(C(=O)Nc2ccc(-n3c(C)nc4ccccc4c3=O)cc2)cc(OC)c1OC`, “inactive”.
`Cc1ccc(CSc2nc3cccnc3n2Cc2ccc(C(=O)NC3CC3)cc2)cc1`: the Potency was 3.16 µM (active).
Still for that read-out and setting: to `COc1ccc(Nc2cc(C(=O)NCCCN(C)c3ccccc3)c3ccccc3n2)c(OC)c1` belongs “inactive”.
Turning to `O=C(CSc1oc(-c2ccc(F)cc2)nc1S(=O)(=O)c1ccc(Br)cc1)NC1CCCCC1`, the Potency result is “inactive”.
In the case of `O=[N+]([O-])c1ccc(N2CCN(S(=O)(=O)c3ccccc3)CC2)cc1N1CCc2ccccc2C1`, the Potency result is “inactive”.
In the case of `CCc1ccccc1N1CC(c2nc3ccccc3n2CCCCOc2ccccc2)CC1=O` (stereo unspecified), the Potency is 20 µM (active).
Still for that read-out and setting: with `COc1ccc2oc(=O)c(-c3cn4c(n3)sc3cc(OC)ccc34)cc2c1` the entry was “inactive”.
Consider `O=C(Cn1c(=O)nc(-c2ccccc2)c2cc(Cl)ccc21)NCc1ccc(Cl)cc1`, for which the Potency result is “inactive”.
Still for that read-out and setting: with `O=C(Nc1c2c(nc3ccccc13)CCCC2)c1ccccc1Br` the entry was “inactive”.
Take `CCOC(=O)c1cc2c(=O)n3ccccc3nc2n(CC2CCCO2)c1=NC(=O)c1ccc(C(C)(C)C)cc1` (stereo unspecified): the Potency entry is “inactive”.
For the molecule `Cc1ccc(-c2nc(S(=O)(=O)c3ccc(C)cc3)c(N3CCCCCC3)o2)cc1`, the Potency entry is “inactive”.
Still for that read-out and setting: with `CC(C)c1ccc(NC(=O)c2ccc3c(O)c(S(=O)(=O)c4ccccc4)c(=O)[nH]c3c2)cc1` the figure was 7.94 µM (active).
With `Cc1ccccc1C(=O)Nc1cc(C)c(O)c(-c2nc3ccccc3o2)c1`, the Potency entry is “inactive”.
With `COc1ccc(NC(=O)Cn2c(=O)n(CCC(C)C)c(=O)c3cccnc32)cc1Cl`, the Potency result is “inactive”.
`Cc1nn(Cc2ccc(Cl)cc2)c(Cl)c1/C=N/NC(=O)CNc1ccccc1F`: the Potency entry is “inactive”.
The same measure, in the same setting: with `CCCn1c(SCC(=O)Nc2ccc(C)c(S(=O)(=O)N3CCOCC3)c2)n[nH]c1=O` the entry was “inactive”.
`COc1ccccc1OCC(=O)Nc1nnc2n1CCS2`: the Potency entry is “inactive”.
Still for that read-out and setting: with `COc1ccccc1Nc1c2c(nc3ccc(NC(=O)/C=C/c4cc(OC)c(OC)c(OC)c4)cc13)CCCC2` the figure was 10 µM (active); with `CCOc1ccc(NC(=O)c2cnn(-c3ccccc3)c2-n2cccc2)cc1`, “inactive”; with `O=C(NC1CCN(C(=S)NCc2ccco2)CC1)c1ccc(F)cc1`, “inactive”.
As to `Cc1ccc2[nH]cc(CCCN3C(=O)c4ccccc4C3=O)c2c1`, the activity, negative = cell killing was -0.898% [at 1.84 µM] (inactive).
Turning to `COc1ccc(CCNc2nc(-c3ccc(F)cc3)cc(C(F)(F)F)n2)cc1OC`, the Potency result was “inactive”.
With `Cc1[nH]c2ccccc2c1/C=N/NC(=O)CNC(=O)c1ccc2c(c1)OCO2`, the activity, negative = cell killing is 2.07% [at 1.84 µM] (inactive).
For the molecule `COc1cc(CNC(=O)c2cc3n(n2)CCCN(Cc2cccc(F)c2)C3=O)cc(OC)c1OC`, the Potency result was “inactive”.
On the same count and under the same terms, with `O=C(Cc1ccc(Cl)cc1)NCC(c1cccs1)S(=O)(=O)c1ccc(Cl)cc1` (stereo unspecified) the entry was “inactive”; with `Cc1cccc(NC(=O)Cn2nc(-c3ccc(Cl)cc3)c3ccccc3c2=O)c1`, “inactive”; with `Cc1ccc2nc(CN3CCN(S(=O)(=O)c4ccc(C)c(C)c4)CC3)oc2c1`, “inactive”.
As to `Cc1ccc(NS(=O)(=O)c2ccc3c(c2)CC(=O)N3)cc1Cl`, the Potency entry is “inactive”.
The same measure, in the same setting: to `Cc1ccccc1CSc1nc2c([nH]c3ccccc32)c(=O)n1C` belongs “inactive”.
On the same count and under the same terms, with `Cc1ccc(S(=O)(=O)NC2(C(F)(F)F)NC(=O)N(CCc3ccccc3)C2=O)cc1` (stereo unspecified) the entry was “inactive”; with `Cc1ccc(NC(=O)c2nc(S(=O)(=O)Cc3cccc(C)c3)ncc2Cl)cc1`, 22.4 µM (active).
Same read-out and setting: to `CSc1ccccc1NC(=O)CCS(=O)(=O)c1nc(-c2cccs2)cc(C(F)(F)F)n1` belongs “inactive”.
Regarding `Cc1ccccc1-n1c(C)cc(/C=C2\NC(=O)NC2=O)c1C`, the Potency was 8.91 µM (active).
Still for that read-out and setting: to `CC1=C(c2ccc(C)cc2)S(=O)(=O)NC1=NCCCN1CCN(c2cc(C)ccc2C)CC1` belongs “inactive”; to `CCOc1ccc(S(=O)(=O)N/N=C(\C)c2ccc(Cl)c(Cl)c2Cl)cc1`, “inactive”.
The same measure, in the same setting: to `CC1=C(c2ccc(Cl)cc2)S(=O)(=O)N=C1N1CCN(c2cc(C)ccc2C)CC1` belongs “inactive”; to `CCCCOc1ccc(CN2C(=O)C(=O)c3cc(Br)cc(C)c32)cc1OC`, 11.2 µM (active).
The same measure, in the same setting: to `COc1ccc(OCC(=O)Nc2cccc(C(=O)OCc3cc(=O)n4nc(C)sc4n3)c2)cc1` belongs “inactive”; to `C=Cc1ccc(Cn2c(C(=O)O)c(CNC3CCCC3)c3ccc(C)cc32)cc1`, “inactive”.
In the case of `CCCn1ccc2c(OCC(=O)NCc3ccc(F)cc3)cccc2c1=O`, the Potency result is “inactive”.
Consider `CCN(C(=O)Cn1c(=O)nc(-c2ccccc2)c2cc(Cl)ccc21)c1cccc(C)c1`, for which the Potency was 12.6 µM (active).
As for `CCOc1ccc(NC(=O)CN2CCN(CC(=O)Nc3ccc(OC)cc3)CC2)cc1`, the Potency entry was “inactive”.
The same measure, in the same setting: to `O=C(COC(=O)CSc1nnc(-c2ccc(Cl)cc2)o1)Nc1cc(Cl)cc(Cl)c1` belongs “inactive”; to `Cc1ccc(O)c(NC(=O)CCS(=O)(=O)c2nc(-c3ccc4c(c3)OCO4)cc(C(F)(F)F)n2)c1`, “inactive”.
Same read-out and setting: with `CCC(CC)c1nn2cc(-c3ccccc3)nc2s1` the figure was 7.94 µM (active); with `CCSc1ncc(Cl)c(C(=O)Nc2cc(C)ccc2C)n1`, “inactive”.
On the same count and under the same terms, to `COc1ccc(S(=O)(=O)NCC(c2ccco2)N2CCOCC2)cc1` (stereo unspecified) belongs “inactive”.
